# From PubChem BioAssay
# Records with an inconclusive call do not appear. Calls of active or inactive are those of the source. Rule as the data show it, unless noted: active = percent of DMSO control GFP below about 86%; inactive = the rest, inconclusive results apart.
# Columns and labels:
# [1] = rapamycin-like changes in RPL19A-GFP expression – cell-based, S. cerevisiae, multiplex flow cytometry, primary screen (AID 1862);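 also: lower values mimic rapamycin by blocking the RPL19A rise seen in DMSO cells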; settings: S. cerevisiae RPL19A-GFP strain, flow cytometry fluorescence, 3 h; at 10 µM; stronger effect = lower value
# [2] = TOR pathway GLN3 branch reporter MEP2-GFP changes – S. cerevisiae, multiplex flow cytometry, primary screen (AID 1867;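 active = GFP response, as percent of the DMSO control, above the screen-wide mean plus 3 SD, about 139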;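 also: median GFP channel fluorescence of barcode-gated MEP2-GFP cells measured by flow cytometry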); settings: S. cerevisiae MEP2-GFP strain, 3 h, at 10 µM, stronger effect = higher value, 100% means same as DMSO wells
# [3] = TOR pathway RTG branch CIT2 reporter changes – S. cerevisiae, GFP fusion, multiplex flow cytometry, primary screen (AID 1870;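 active = percent response above a set limit, the screen-wide mean plus 3 SD, cut at about 130% in these data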;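 also: barcoded CIT2-GFP strain pooled with four other GFP strains with rapamycin as positive control; median GFP fluorescence per well over plate mean of DMSO wells so 100% = DMSO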); settings: S. cerevisiae CIT2-GFP expression, 3 h, at 10 µM, stronger effect = higher value
# [4] = TOR pathway LAP4-GFP level changes – S. cerevisiae, multiplex flow cytometry, primary screen (AID 1873;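 active = GFP signal, as percent of the solvent control, above the screen mean plus 3 SD, about 149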); settings: S. cerevisiae LAP4-GFP expression, 3 h, at 10 µM, stronger effect = higher value
# [5] = yeast AGP1-GFP level changes, GLN3 branch – cell-based, multiplex flow cytometry, S. cerevisiae, primary screen (AID 1887;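 active = GFP signal above the screen-wide mean plus 3 SD, that is over about 124.5% of the solvent control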;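 also: AGP1-GFP fusion strain of S. cerevisiae within a five-strain barcoded multiplex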); settings: 3 h, at 10 µM, stronger effect = higher value
# [6] = reduced mouse 2C T cell binding to pMHC/ICAM-1 vesicles – MLPCN validation set, flow cytometry, LFA-1/ICAM-1 modulator project, pilot screen (AID 2523;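 active = response below a set limit, under 55% cells CD8-positive and vesicle-bound, and CD8 cells' 90th-percentile brightness under 279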;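 as to vesicle binding response: mean PE anti-B7-1 fluorescence of CD8+ cells relative to row control; 100% = QL9-loaded vesicles with DMSO vehicle in the same plate row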); settings: 2C mouse CD8+ T cells, at 7 µM, stronger effect = lower value; double positive events: measured here: CD8+/vesicle+ event percentage
# [7] = target: Integrin beta-1 (Homo sapiens) + Integrin alpha-4 (Homo sapiens) (UniProt P13612+P05556); assay: alpha4beta1 integrin LIBS antibody binding reduction – U937 cells, HUTS-21 mAb, flow cytometry, validation set, VLA-4 allosteric modulator project, pilot screen (AID 2674;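 active = inhibition above 50%, about 3 SD of the validation set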;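 also: antibody binding induced by the VLA-4 ligand LDV present at three times its Kd; 0% = LDV ligand with antibody and no compound and 100% = antibody without LDV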); settings: HUTS-21 LIBS mAb binding, at 6.7 µM, stronger effect = higher value, binding induced by LDV ligand
# [8] = calorie-restriction mimetic ROS inhibitors, yeast – validation compound set, pilot screen (AID 2706;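 active = superoxide response below 65% of plate, a cut near 3 SD across the whole screen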;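 also: yeast exposed to compound for one week at 30 degrees C before staining; 100% = mean of all compound wells on the same plate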); settings: S. cerevisiae aging, superoxide DHE fluorescence; at 10 µM; stronger effect = lower value
# [9] = target: Beta-adrenergic receptor kinase 1 (Homo sapiens) (UniProt P25098); assay: GRK2 binders displacing RNA aptamer, biochemical, validation, human GRK2, bead flow cytometry (AID 488806;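 active = aptamer binding inhibition above 30%, about 3 SD of noise from non-fluorescent compounds; inactive = inhibition at or below 30%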); settings: bead-bound GRK2, FAM-aptamer displacement, at 10 µM, stronger effect = higher value
# [10] = target: Beta-2 adrenergic receptor (Homo sapiens) (UniProt P07550); assay: agonist-induced loss of surface beta2AR – cell-based, FAP fluorogen, flow cytometry, validation set, pilot screen (AID 504459;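 active = percent response above 42, roughly 3 SD of non-fluorescent test compounds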;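 also: agonist-driven loss of surface beta2AR via internalization measured by FAP dye flow cytometry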); settings: Am2.2-beta2AR cells, at 10 µM, stronger effect = higher value
# [11] = target: AP-2 complex subunit beta (Homo sapiens) (UniProt P63010); assay: beta-arrestin/AP2 interaction blockers – biochemical, validation set, GST-AP2 beads, flow cytometry, pilot screen (AID 504541;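 active = inhibition above 54%, about 3 SD of non-fluorescent compounds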;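 also: AP2 carries R879A mutation and is captured from E. coli lysate; bead-bound FITC arrestin peptide fluorescence measuring arrestin peptide binding to AP2; 0% = DMSO wells and 100% = excess unlabeled arrestin peptide control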); settings: FITC arrestin peptide, at 10 µM, stronger effect = higher value, AP2 beta2 appendage fragment, R879A mutant
# [12] = cytosolic pH regulators acting via V-ATPase – S. cerevisiae, pHLuorin, HTS validation (AID 504600; in the data active = response above about 15%;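 also: plate controls were DMSO for no effect and reference compound for full effect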); settings: V-ATPase proton transport, at 10 µM, stronger effect = higher value
# [13] = system: anti-desmoglein-3 scFv antibody binding to human DSG3; assay: blockers of pathogenic pemphigus antibody–desmoglein-3 binding – biochemical, validation compound set, bead-based, flow cytometry, pilot screen (AID 588368;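 active = binding below the plate cutoff, the plate median minus 3 SD, with a reading above zero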;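 also: signal is the median channel fluorescence of bead-bound GFP antibody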); settings: Protein G beads, DSG3-Fc, scFv-GFP binding, at 10 µM, stronger effect = lower value
# [14] = Nile Red efflux blockade in pump-expressing yeast – validation compound set, multiplex, phenotypic, pilot screen (AID 588506;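 active = efflux inhibition above 0.42, the validation set average plus 4 SD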;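 also: Nile Red retained in cells so higher fluorescence means more efflux inhibition; 0 = negative control wells and 1 = enniatin B 25 µM full block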); settings: S. cerevisiae pump-expressing triplex, Nile Red efflux flow cytometry; at 10 µM; stronger effect = higher value; the pumps come from Candida albicans
# [15] = target: ATP-binding cassette sub-family B member 6 (Homo sapiens) (UniProt Q9NP58); assay: blockers of ABCB6-driven porphyrin uptake – K562-ABCB6 cells, flow cytometry, validation set, pilot screen (AID 588550;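 active = inhibition above the screen-wide mean plus 3 SD, about 51%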;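 also: 0% = DMSO wells and 100% = benzethonium chloride 70 µM positive control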); settings: K562-ABCB6 porphyrin accumulation, 1 h, at 10 µM, stronger effect = higher value
# [16] = AML differentiation inducers, ER-HoxA9 marrow cells – cell-based, GFP/MAC1 double positive, flow cytometry, validation set, primary screen (AID 588685;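 active = differentiation response of at least 50%, scaled between solvent and reference control, from cells with both markers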;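 also: compound exposure lasts four days before antibody staining and flow analysis; 0% = DMSO wells and 100% = 5 µM fulvestrant positive control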); settings: stronger effect = higher value, normalized: vehicle 0, fulvestrant 100
# ATP-binding cassette sub-family B member 6 (Homo sapiens), sequence (Q9NP58 whole entry, looked up): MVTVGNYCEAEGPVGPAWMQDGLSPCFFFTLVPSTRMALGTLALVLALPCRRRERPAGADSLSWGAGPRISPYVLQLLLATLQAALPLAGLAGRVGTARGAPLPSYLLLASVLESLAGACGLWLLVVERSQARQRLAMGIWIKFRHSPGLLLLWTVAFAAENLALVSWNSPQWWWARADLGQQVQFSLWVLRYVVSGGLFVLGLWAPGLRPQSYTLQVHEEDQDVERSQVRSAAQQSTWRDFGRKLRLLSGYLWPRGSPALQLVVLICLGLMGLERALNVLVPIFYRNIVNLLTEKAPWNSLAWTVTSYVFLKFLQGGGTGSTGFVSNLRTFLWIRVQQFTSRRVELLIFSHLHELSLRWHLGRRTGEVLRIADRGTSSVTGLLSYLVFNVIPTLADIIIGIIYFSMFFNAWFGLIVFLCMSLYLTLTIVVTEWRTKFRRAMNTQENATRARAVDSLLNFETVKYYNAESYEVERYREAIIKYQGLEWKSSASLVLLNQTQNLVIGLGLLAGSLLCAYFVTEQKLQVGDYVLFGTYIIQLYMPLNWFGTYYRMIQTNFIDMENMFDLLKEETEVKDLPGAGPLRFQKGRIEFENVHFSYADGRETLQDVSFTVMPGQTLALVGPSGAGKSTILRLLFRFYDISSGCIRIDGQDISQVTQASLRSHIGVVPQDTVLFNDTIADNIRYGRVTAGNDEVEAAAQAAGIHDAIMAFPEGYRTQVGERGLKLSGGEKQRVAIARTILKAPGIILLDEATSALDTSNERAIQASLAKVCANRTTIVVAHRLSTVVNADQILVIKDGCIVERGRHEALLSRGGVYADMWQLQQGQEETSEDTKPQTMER
# Beta-2 adrenergic receptor (Homo sapiens), sequence (P07550 whole entry, looked up): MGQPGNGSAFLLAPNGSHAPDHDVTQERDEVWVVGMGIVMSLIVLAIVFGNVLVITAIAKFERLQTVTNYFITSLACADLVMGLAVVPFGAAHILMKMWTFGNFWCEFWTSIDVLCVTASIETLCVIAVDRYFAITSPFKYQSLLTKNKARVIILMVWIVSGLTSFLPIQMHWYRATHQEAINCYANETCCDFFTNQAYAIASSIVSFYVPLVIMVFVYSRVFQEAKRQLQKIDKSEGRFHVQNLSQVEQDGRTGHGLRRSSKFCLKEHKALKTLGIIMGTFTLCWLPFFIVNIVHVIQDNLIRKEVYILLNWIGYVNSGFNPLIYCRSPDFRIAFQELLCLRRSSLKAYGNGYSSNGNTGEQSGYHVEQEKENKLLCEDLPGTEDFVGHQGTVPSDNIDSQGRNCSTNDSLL
# Integrin beta-1 (Homo sapiens) + Integrin alpha-4 (Homo sapiens), sequence (P05556 whole entry, looked up): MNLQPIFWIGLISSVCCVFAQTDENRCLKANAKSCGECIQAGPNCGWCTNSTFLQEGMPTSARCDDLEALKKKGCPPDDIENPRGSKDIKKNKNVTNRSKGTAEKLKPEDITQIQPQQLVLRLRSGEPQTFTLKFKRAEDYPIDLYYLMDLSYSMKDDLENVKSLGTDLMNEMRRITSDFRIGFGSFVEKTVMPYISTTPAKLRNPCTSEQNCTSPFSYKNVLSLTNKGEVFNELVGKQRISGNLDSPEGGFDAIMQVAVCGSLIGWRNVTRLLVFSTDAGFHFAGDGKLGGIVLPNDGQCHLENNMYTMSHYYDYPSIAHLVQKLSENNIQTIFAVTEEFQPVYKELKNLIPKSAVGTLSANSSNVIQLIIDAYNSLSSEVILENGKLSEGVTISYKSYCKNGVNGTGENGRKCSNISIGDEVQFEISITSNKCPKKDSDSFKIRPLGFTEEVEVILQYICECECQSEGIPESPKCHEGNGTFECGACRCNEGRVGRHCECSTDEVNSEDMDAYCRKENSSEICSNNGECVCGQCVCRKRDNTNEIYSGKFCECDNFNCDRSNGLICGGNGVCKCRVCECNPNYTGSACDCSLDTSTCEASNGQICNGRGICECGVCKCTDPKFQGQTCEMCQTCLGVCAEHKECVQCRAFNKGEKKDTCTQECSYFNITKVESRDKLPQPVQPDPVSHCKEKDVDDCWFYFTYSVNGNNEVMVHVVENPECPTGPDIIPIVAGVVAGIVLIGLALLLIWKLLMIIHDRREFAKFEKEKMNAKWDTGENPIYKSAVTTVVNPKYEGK
# Integrin beta-1 (Homo sapiens) + Integrin alpha-4 (Homo sapiens), sequence (P13612 whole entry, looked up): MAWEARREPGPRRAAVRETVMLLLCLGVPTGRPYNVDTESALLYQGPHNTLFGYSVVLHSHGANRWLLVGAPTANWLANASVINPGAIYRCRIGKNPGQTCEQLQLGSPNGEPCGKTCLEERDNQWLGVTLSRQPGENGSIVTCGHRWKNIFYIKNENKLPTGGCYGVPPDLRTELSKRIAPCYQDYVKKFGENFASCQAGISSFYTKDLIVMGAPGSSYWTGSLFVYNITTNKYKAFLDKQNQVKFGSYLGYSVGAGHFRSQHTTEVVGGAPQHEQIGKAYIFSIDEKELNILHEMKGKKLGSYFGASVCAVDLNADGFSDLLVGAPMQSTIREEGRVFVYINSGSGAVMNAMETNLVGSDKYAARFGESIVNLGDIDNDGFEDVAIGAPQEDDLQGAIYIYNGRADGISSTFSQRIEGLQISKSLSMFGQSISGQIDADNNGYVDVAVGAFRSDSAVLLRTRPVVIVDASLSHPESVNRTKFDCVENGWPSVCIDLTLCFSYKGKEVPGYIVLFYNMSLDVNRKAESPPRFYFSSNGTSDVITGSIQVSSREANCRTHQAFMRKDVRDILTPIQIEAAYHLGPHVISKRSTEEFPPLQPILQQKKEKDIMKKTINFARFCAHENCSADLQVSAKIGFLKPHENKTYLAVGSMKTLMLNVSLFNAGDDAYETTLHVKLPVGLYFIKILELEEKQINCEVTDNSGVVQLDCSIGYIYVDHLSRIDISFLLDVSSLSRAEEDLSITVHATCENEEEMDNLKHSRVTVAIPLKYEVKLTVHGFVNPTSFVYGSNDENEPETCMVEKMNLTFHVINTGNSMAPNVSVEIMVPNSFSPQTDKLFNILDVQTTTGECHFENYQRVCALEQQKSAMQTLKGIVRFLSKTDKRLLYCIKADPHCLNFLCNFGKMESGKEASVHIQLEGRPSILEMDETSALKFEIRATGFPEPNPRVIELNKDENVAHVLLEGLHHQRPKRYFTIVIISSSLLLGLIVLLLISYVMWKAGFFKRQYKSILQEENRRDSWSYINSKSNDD
# Beta-adrenergic receptor kinase 1 (Homo sapiens), sequence (P25098 whole entry, looked up): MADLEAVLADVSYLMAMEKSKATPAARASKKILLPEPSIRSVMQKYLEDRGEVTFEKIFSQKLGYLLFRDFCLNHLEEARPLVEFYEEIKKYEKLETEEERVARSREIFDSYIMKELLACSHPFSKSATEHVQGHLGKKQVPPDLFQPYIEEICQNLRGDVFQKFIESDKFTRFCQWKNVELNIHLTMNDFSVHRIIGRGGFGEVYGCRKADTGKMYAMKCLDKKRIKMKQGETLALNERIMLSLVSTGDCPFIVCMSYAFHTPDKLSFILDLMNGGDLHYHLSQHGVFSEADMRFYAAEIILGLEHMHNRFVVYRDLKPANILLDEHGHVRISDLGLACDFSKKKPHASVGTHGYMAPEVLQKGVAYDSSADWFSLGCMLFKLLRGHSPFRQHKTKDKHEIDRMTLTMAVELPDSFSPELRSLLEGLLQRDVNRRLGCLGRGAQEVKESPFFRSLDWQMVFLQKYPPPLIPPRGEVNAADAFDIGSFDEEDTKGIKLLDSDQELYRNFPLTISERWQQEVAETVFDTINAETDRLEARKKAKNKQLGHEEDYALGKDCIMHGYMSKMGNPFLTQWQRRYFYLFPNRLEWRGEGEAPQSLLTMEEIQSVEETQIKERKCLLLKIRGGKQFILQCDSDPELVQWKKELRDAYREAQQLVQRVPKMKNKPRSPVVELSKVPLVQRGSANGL
# AP-2 complex subunit beta (Homo sapiens), sequence (P63010 whole entry, looked up, the tested form may be a part, one chain of several): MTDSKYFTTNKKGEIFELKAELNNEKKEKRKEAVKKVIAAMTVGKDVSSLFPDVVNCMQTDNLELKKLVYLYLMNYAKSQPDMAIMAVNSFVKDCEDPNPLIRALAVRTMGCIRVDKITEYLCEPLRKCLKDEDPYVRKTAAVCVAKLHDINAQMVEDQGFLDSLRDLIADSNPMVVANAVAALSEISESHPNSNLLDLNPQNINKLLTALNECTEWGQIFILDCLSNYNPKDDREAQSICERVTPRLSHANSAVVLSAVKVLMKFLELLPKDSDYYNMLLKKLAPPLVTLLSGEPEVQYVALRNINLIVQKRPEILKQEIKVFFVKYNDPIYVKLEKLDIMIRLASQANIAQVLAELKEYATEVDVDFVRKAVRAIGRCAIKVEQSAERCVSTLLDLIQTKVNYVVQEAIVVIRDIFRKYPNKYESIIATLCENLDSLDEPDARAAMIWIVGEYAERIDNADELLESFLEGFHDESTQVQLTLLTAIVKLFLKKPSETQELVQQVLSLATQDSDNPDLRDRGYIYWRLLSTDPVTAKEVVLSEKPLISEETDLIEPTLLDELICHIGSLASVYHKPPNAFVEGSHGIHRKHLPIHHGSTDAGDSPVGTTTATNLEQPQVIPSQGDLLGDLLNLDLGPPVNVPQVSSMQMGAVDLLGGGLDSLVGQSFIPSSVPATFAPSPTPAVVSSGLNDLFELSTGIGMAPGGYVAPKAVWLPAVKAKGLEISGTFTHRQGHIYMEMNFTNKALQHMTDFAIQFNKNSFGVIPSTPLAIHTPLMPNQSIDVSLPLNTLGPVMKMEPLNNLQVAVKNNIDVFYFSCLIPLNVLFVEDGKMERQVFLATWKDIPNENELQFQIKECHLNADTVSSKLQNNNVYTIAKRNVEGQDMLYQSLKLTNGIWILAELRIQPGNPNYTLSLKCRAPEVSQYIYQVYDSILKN
Compound,percent of DMSO control GFP [1],GFP response vs DMSO [2],percent response of DMSO control [3],GFP response vs DMSO [4],"GFP response, % of DMSO [5]",double positive events [6] [%],vesicle binding response [6],inhibition [7],superoxide response (% of plate) [8],aptamer binding inhibition [9],response [10],inhibition [11],response [12],binding (% of control) [13],efflux inhibition (fraction of control) [14],inhibition [15],differentiation response [16]
CCCCOc1ccc(C(=O)CCN2CCCCC2)cc1,109% (inactive),96.6% (inactive),97.6% (inactive),126% (inactive),78.8% (inactive),58.1,108% (inactive),-9.13% (inactive),83.9% (inactive),-1% (inactive),26.6% (inactive),-10.4% (inactive),7.43% (inactive),104% (inactive),0.11 (inactive),7% (inactive),4.2% (inactive)
CC(C)C1CC(CCNCc2ccc(N(C)C)cc2)(c2ccccc2)CCO1 (stereo unspecified),95.2% (inactive),105% (inactive),118% (inactive),76.5% (inactive),87.7% (inactive),58.6,200% (inactive),9.37% (inactive),112% (inactive),-4% (inactive),3.92% (inactive),-7.09% (inactive),0.42% (inactive),111% (inactive),-0.09 (inactive),8% (inactive),-1.64% (inactive)
CC(=O)Oc1cc2oc(=O)cc(C)c2cc1OC(C)=O,101% (inactive),102% (inactive),99.6% (inactive),73.5% (inactive),86% (inactive),60,207% (inactive),-5.89% (inactive),102% (inactive),10% (inactive),-3.64% (inactive),3.54% (inactive),1.09% (inactive),101% (inactive),0.08 (inactive),7% (inactive),-15.2% (inactive)
S=C(NCc1ccccc1)NCc1cccc(CNC(=S)NCc2ccccc2)c1,105% (inactive),98.6% (inactive),93.8% (inactive),108% (inactive),120% (inactive),62.4,205% (inactive),9.1% (inactive),81.9% (inactive),-2% (inactive),-21.3% (inactive),2.64% (inactive),-2.61% (inactive),100% (inactive),0.33 (inactive),2% (inactive),1.91% (inactive)
Nc1ccc2nc(Cc3ccccc3)[nH]c2c1,90.2% (inactive),150% (active),108% (inactive),82.5% (inactive),89.4% (inactive),60.5,192% (inactive),3.55% (inactive),102% (inactive),7% (inactive),10.6% (inactive),-0.76% (inactive),-0.84% (inactive),98% (inactive),0.48 (active),3% (inactive),15.6% (inactive)
CN(C)CCOC(=O)C(c1ccccc1)C1(O)CCCC1 (stereo unspecified),92% (inactive),137% (inactive),97.9% (inactive),75.9% (inactive),84.3% (inactive),65.7,249% (inactive),13.2% (inactive),96.1% (inactive),3% (inactive),2.3% (inactive),1.31% (inactive),0.51% (inactive),103% (inactive),0.05 (inactive),14% (inactive),-6.55% (inactive)
CCCN1CCC(NC(=O)Nc2ccc(Br)cc2)CC1,104% (inactive),110% (inactive),102% (inactive),92.7% (inactive),102% (inactive),63.2,96.6% (inactive),-0.45% (inactive),94.7% (inactive),-5% (inactive),1.9% (inactive),-13.3% (inactive),1.92% (inactive),96.8% (inactive),-0.23 (inactive),16% (inactive),13.9% (inactive)
C/C(CCc1oc2ccc(Cl)cc2c1-c1ccc(C)o1)=N\O,101% (inactive),103% (inactive),103% (inactive),125% (inactive),102% (inactive),63.1,157% (inactive),-16.4% (inactive),107% (inactive),0% (inactive),-13% (inactive),4.9% (inactive),6.85% (inactive),111% (inactive),0 (inactive),-3% (inactive),9.79% (inactive)
OC(C#CCN1CCCC1)(c1ccccc1)c1cccnc1 (stereo unspecified),98.9% (inactive),101% (inactive),98.3% (inactive),103% (inactive),107% (inactive),60.3,166% (inactive),11.7% (inactive),83.2% (inactive),6% (inactive),-14.6% (inactive),-2.57% (inactive),1.86% (inactive),108% (inactive),-0.09 (inactive),-14% (inactive),14.7% (inactive)
CC1(C)CC(NCc2ccccc2)CCO1 (stereo unspecified),103% (inactive),97.6% (inactive),96.4% (inactive),101% (inactive),114% (inactive),60.6,226% (inactive),13.4% (inactive),94.9% (inactive),0% (inactive),-7.51% (inactive),60.9% (active),5.23% (inactive),101% (inactive),0.04 (inactive),4% (inactive),-7.94% (inactive)
CCOC(=O)[C@H]1O[C@@H]1C(=O)N[C@@H](CC(C)C)C(=O)NCCC(C)C,91.1% (inactive),135% (inactive),97.9% (inactive),82.5% (inactive),91.7% (inactive),55.3,224% (inactive),6.46% (inactive),97% (inactive),3% (inactive),-8.75% (inactive),-3.19% (inactive),6.36% (inactive),106% (inactive),0.05 (inactive),7% (inactive),0.82% (inactive)
O=C(/C=C/c1ccccc1)NC(=O)c1ccccc1O,106% (inactive),104% (inactive),104% (inactive),121% (inactive),94.2% (inactive),59.9,128% (inactive),4.27% (inactive),111% (inactive),-4% (inactive),5.9% (inactive),15.2% (inactive),-7.97% (inactive),102% (inactive),0.07 (inactive),0% (inactive),-10.4% (inactive)
O=C(NCc1ccco1)/C(=C\C=C\c1ccccc1)NC(=O)c1ccccc1Br,108% (inactive),107% (inactive),110% (inactive),110% (inactive),106% (inactive),60.6,139% (inactive),-14.5% (inactive),95.8% (inactive),0% (inactive),12.9% (inactive),5.44% (inactive),1.56% (inactive),104% (inactive),-0.045 (inactive),-4% (inactive),-3.11% (inactive)
COc1ccc(C(C)=O)c2c1OCCO2,100% (inactive),94.1% (inactive),91.9% (inactive),88.7% (inactive),97.2% (inactive),65.9,891% (inactive),-2.53% (inactive),97.6% (inactive),1% (inactive),3.38% (inactive),14.1% (inactive),0.17% (inactive),99.5% (inactive),-0.07 (inactive),11% (inactive),-1.71% (inactive)
C=CC1=C(C(=O)O)N2C(=O)C(NC(=O)Cc3ccccc3)C2SC1 (stereo unspecified),101% (inactive),103% (inactive),105% (inactive),82.8% (inactive),100% (inactive),62,134% (inactive),13.2% (inactive),96.1% (inactive),86% (active),0.41% (inactive),15.3% (inactive),1.11% (inactive),101% (inactive),0.01 (inactive),7% (inactive),-31.2% (inactive)
Cc1cccc(N2CCN(C(=S)c3ccccc3)CC2)c1,100% (inactive),108% (inactive),100% (inactive),88.7% (inactive),90.8% (inactive),63.1,5220% (inactive),-4.6% (inactive),101% (inactive),0% (inactive),-1.25% (inactive),-6.82% (inactive),1.76% (inactive),95.3% (inactive),-0.14 (inactive),2% (inactive),-8.55% (inactive)
N#C/C(=C\c1ccc(O)c(O)c1)C(=O)NCCCc1ccccc1,102% (inactive),101% (inactive),98.3% (inactive),108% (inactive),116% (inactive),62.1,206% (inactive),-13% (inactive),93.6% (inactive),-1% (inactive),13.4% (inactive),25.2% (inactive),-4.8% (inactive),103% (inactive),0.08 (inactive),-1% (inactive),3.88% (inactive)
Cc1ccc(N2CCN(C(=S)c3ccc(-c4cccc([N+](=O)[O-])c4)o3)CC2)cc1,98.1% (inactive),103% (inactive),109% (inactive),126% (inactive),124% (inactive),61.7,217% (inactive),-4.52% (inactive),89.3% (inactive),3% (inactive),-41.3% (inactive),1.79% (inactive),-4.54% (inactive),102% (inactive),-0.13 (inactive),3% (inactive),-9.91% (inactive)
